Source: PubChem
Rows were chosen to be rich in hits. Some 12% of all compounds tested hit in one or more screens of this group.
Pf growth 48h: Primary qHTS for delayed death inhibitors of the malarial parasite plastid, 48 hour incubation | AID 504832, 2011 | P. falciparum luciferase growth in erythrocytes, 48 h | Potency, µM (highest dose often 28.7 µM), without a hit: at the top dose activity change, negative = inhibition, usual class: inhibitors | hit rate 5.9% among 310,000; note: % is set by controls: 0 for no effect and ±100 for the full control effect
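Growth was read as firefly luciferase luminescence after a 48 h, 37 C, 5% CO2 exposure of compounds to reporter-bearing P. falciparum cultures (0.1% parasitemia, 2% hematocrit final) in Albumax-supplemented RPMI 1640.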
Pf growth 96h: Primary qHTS for delayed death inhibitors of the malarial parasite plastid, 96 hour incubation. AID 504834, 2011. P. falciparum luciferase reporter growth, 96 h. hit rate 6.9% among 320,000. Potency, µM (highest dose often 28.7 µM), without a hit: at the highest dose activity change, negative = inhibition, most hits filed as inhibitors; note: % is set by controls: 0 for no effect and ±100 for the full control effect
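Plates of compound plus infected erythrocytes (2% hematocrit, 0.05% parasitemia final) incubate 96 hours, 37 C, 5% CO2. Detection reagent added; reduced luminescence from the parasites' luciferase reporter flags inhibition.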
AMA1 RON2 block: qHTS for Inhibitors of AMA1-RON; Towards Development of Antimalarial Drug Lead: Primary Screen; Plasmodium falciparum AMA1 (3D7) - RON2 peptide interaction; Potency, µM (highest dose often 58.2 µM), without a hit: at the highest dose activity change, negative = inhibition, actives largely listed as inhibitors; hit rate 0.2% among 360,000; AlphaScreen AMA1-biotinylated RON2 peptide binding;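 note: 0% = vehicle wells and -100% = peptide control; nearly all actives have a fitted effect of over 45% in size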
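AMA1 (3D7) with his tag at 25 nM final met compounds first, then biotinylated RON2 peptide at 25 nM; detection used donor plus acceptor beads, 10 µg/mL apiece, read by AlphaScreen after 30 min at room temperature.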
SARS PLP yeast: qHTS of Yeast-based Assay for SARS-CoV PLP | Potency, µM (doses to about 32.9 µM), without a hit: at the top dose activity, positive = growth rescue, actives largely listed as activators | S. cerevisiae expressing SARS-CoV PLpro, growth rescue | hit rate 0.19% among 330,000; calls by dose curve; note: 0% is about no effect; nearly all actives have a fitted effect of over 55% in size
NS1 function inh: qHTS Assay for Inhibitors of Influenza NS1 Protein Function; Potency, µM (highest dose often 46.1 µM), for the others: at the highest dose activity, positive = more growth; hit rate 0.4% among 270,000; calls by dose curve; note: actives are rising curves; nearly all actives have a fitted effect of over 50% in size
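A cell-based growth assay was used: compounds that relieve NS1-induced slow growth of budding yeast raise OD600. Assay medium was yeast nitrogen base with ammonium sulphate and -URA supplement, pH 6.0, with 2% galactose.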
HCV inh: qHTS Assay for Inhibitors of Hepatitis C Virus (HCV); Potency, µM (top dose mostly 41.8 µM), inactives show at the highest dose activity change, negative = inhibition, hits mostly inhibitors; hit rate 3.4% among 340,000; Huh7.5.1 HCVcc-Cre infection, luciferase reporter, 44 h; note: % is set by controls: 0 for no effect and ±100 for the full control effect
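Whole-lifecycle infectious HCVcc-Cre system; cells 1,000/well, compound then virus (~0.5 moi) added 4 h after plating, 44 h culture. Luciferase read 15 sec following 15 min substrate incubation, room temp.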
Active calls of the source: *; ? = inconclusive; . = no result given; ! = repeats disagree; [ ] = remark or other dose. Unless noted, calls come from the whole dose curve; as a rule, active = well fitted curve in the direction sought with a large enough effect; inconclusive = small, poorly fitted or top-dose-only effect, or another doubt; inactive = no such curve, though single readings can be large; an effect the other way counts as inactive or inconclusive. Potency is the fitted concentration of half-maximal effect.

SMILES | Pf growth 48h | Pf growth 96h | AMA1 RON2 block | SARS PLP yeast | NS1 function inh | HCV inh
Cc1ccc(C2=CC(c3ccccc3)n3ncnc3N2)cc1 (centres undefined) | . | . | 8.5% | . | . | -10.1%
Cc1ccc(NC(=O)CCc2ccc(C)o2)c(C)c1 | 2.9% | 45.6% | 0.5% | -4.2% | -4.8% | -14.1%
CC(C)S(=O)(=O)c1csc(NC(=O)Nc2ccc(Cl)cc2)c1 | ? | 10.4µM* | -0.2% | 1.0% | -1.7% | -14.0%
O=C(CCc1ccccn1)NC1CCCc2c1cnn2-c1ccc(F)cc1F (centres undefined) | -14.8% | 31.9% | -3.3% | 0.0% | 4.7% | ?
O=C(c1cnc2c(c1)COc1ccc(Cl)cc1-2)c1ccccc1O | ? | 0.4% | -2.4% | -12.2% | 8.1% | ?
CCc1nonc1NC(=O)c1oc2cc(Br)ccc2c1C | 9.28µM* | ? | 5.6% | 2.8% | -8.7% | -16.6%
COc1ccc(OC)c(NC(=O)CC2C(=O)NCCN2C(=O)c2ccccc2)c1 (centres undefined) | 19.2% | ? | 3.2% | -1.4% | 4.7% | 3.9%
COc1ccc(CN(CCC(c2ccc(F)cc2)C2CCOC(C)(C)C2)C(=O)c2ccco2)cc1 (centres undefined) | 9.28µM* | ? | -23.8% | -14.9% | -34.2% | ?
COc1ccc(CNC(=O)CCc2ccc(S(=O)(=O)N3CCCCCC3)cc2)cc1OC | ? | ? | 20.1% | -7.2% | . | ?
Cc1cc(NS(=O)(=O)c2ccc(NC(=O)CSc3nc4ncccc4[nH]3)cc2)nc(C)n1 | -3.3% | 3.2% | -3.6% | -0.4% | -12.5% | 10.0%
CCNC(=O)c1ccc2c(c1)C1C3CCC(C3)C1C(c1ccccc1)N2 (centres undefined) | 7.38µM* | 49.8% | -18.9% | -72.0% | -41.5% | 10.1%
O=c1c2ccccc2c(C=Nc2cccc(S(=O)(=O)NCc3ccco3)c2)c(O)n1-c1ccc(Cl)cn1 | 14.7µM* | ? | -5.9% | 3.3% | 27.7% | ?
CC(C)CCn1c(N)c(C(=O)NCc2cccs2)c2nc3ccccc3nc21 | 0.828µM* | ? | 14.3% | -8.0% | 15.7% | 14.1µM*
CN(Cc1ccccc1)S(=O)(=O)CCNC(=O)c1ccc2c(c1)OCO2 | -14.5% | 20.5% | -11.0% | -2.8% | . | 8.4%
CCOC(=O)N1CCC(N2C(=O)c3ccccc3C2Nc2cc(C)cc(C)c2)CC1 (centres undefined) | ? | ? | -13.2% | -1.1% | -3.9% | -13.1%
CCC(C(=O)OCC(=O)Nc1ccc(C)c(S(=O)(=O)N2CCOCC2)c1)c1ccccc1 (centres undefined) | ? | ? | -13.9% | -1.1% | . | -17.8%
Cc1cc(Nc2ccccc2)nn1C(=O)c1ccc(Br)cc1 | 14.6% | . | 1.8% | -55.7% | -9.8% | 14.1µM*
CC(=O)NC12CC3CC(C1)CC(C(=O)Nc1nccs1)(C3)C2 | ? | 6.57µM* | -1.2% | 2.5% | -2.0% | 10.6%
COc1cc([N+](=O)[O-])ccc1NC(=O)C1C2C=CC(C2)C1C(=O)O (centres undefined) | ? | 11.7µM* | -14.2% | -0.2% | -12.7% | 18.9%
CN(CC(=O)c1c(N)n(C)c(=O)n(C)c1=O)c1ccccc1 | -9.3% | 1.2% | 16.7% | -0.4% | 7.5% | 4.3%
Cc1sc2ncnc(N3CCN(S(=O)(=O)c4ccc(C(C)(C)C)cc4)CC3)c2c1C | . | . | -4.1% | -3.7% | . | 5.62µM*
CC1(C)CC(C(CC(=O)O)c2ccccc2)CCO1 (centres undefined) | -16.3% | 1.9%[5.75 µM] | -3.2% | 10.3% | -5.0% | 13.3%
Brc1cc2[nH]cnc2c2ccccc12 | ? | . | -5.4% | -16.0% | -85.2% | 10µM*
CCc1cc(C(=O)N=Nc2c(O)[nH]c3c(Br)cc(Br)cc23)c2ccccc2n1 | -24.1% | 4.65µM* | 11.4% | 3.8% | 25.1% | -5.8%
O=C(NCc1ccc2c(c1)OCO2)C1CCCN1S(=O)(=O)c1ccc(F)cc1 (centres undefined) | 2.33µM* | 34.3% | 0.2% | 2.7% | -68.7% | 14.7%
O=C(COc1cccnc1[N+](=O)[O-])Nc1ccc(Cl)c(S(=O)(=O)N2CCOCC2)c1 | ? | ? | 34.3% | 1.0% | 4.7% | -11.3%
COc1ccc(NC(=O)CCC(=O)c2cccs2)cc1Cl | 52.1% | 43.6% | 15.3% | 2.9% | -3.7% | -0.5%
